From the supplement of paper PMC13380429

Test system: Vero E6 infected with SARS-CoV-2
Test: inhibition of SARS-CoV-2 cytopathic effect; higher = more antiviral protection, active = above 15
Conditions: 48 h

Measured: inhibition of SARS-CoV-2 cytopathic effect

CCOc1nc2cccc(C(=O)O)c2n1Cc1ccc(-c2ccccc2-c2noc(=O)[nH]2)cc1 [azilsartan]
inactive: 1 nM 0.19% | 8.33 nM 1.58% | 100 nM 2.59% | 833.33 nM 2.65% | 10000 nM 0.22%

Nc1ccc(S(=O)(=O)Nc2ccccn2)cc1 [sulfapyridine]
inactive: 1 nM -1.16% | 8.33 nM 0.08% | 100 nM 0.38% | 833.33 nM -1.04% | 10000 nM -4.35%

CSC[C@H](N)C(=O)O [S-methylcysteine]
inactive: 1 nM 4.21% | 8.33 nM 3.63% | 100 nM 1.96% | 833.33 nM -0.82% | 10000 nM 0.31%

CNc1ccc([N+](=O)[O-])cc1-n1cnc(-c2ccc(C(F)(F)F)cc2)c1
inactive: 1 nM 1.34% | 8.33 nM 1.42% | 100 nM 0.62% | 833.33 nM 1.02% | 10000 nM -0.19%

NC(=O)CN1CC(c2ccccc2)CC1=O (stereo not given) [phenylpiracetam]
inactive: 1 nM 1.63% | 8.33 nM -10.6% | 100 nM 2.27% | 833.33 nM 1.14% | 10000 nM -0.44%

CC(C)(O)c1ccn2c(-c3ccc(F)c(-c4ccc(F)cc4C#N)c3)cnc2c1F
inactive: 1 nM -0.56% | 8.33 nM 0.82% | 100 nM 0.5% | 833.33 nM -1.01% | 10000 nM -2.58%

Nc1nc2[nH]cc(CCc3ccc(C(=O)N[C@@H](CCC(=O)O)C(=O)O)cc3)c2c(=O)[nH]1 [pemetrexed]
inactive: 1 nM -1.03% | 8.33 nM 0.64% | 100 nM 1.39% | 833.33 nM -2.48% | 10000 nM -1.3%

C[N+]1(C)[C@@H]2CC[C@H]1C[C@@H](OC(=O)C(O)c1ccccc1)C2 (stereo not given in full) [homatropine-methylbromide]
inactive: 1 nM 0.79% | 8.33 nM 1.12% | 100 nM 0.14% | 833.33 nM 0.62% | 10000 nM 0.96%

COc1ccc2cc(-c3cc(-c4cc(Cl)cc(Cl)c4)nn3[C@@H](C)c3ccc(C(=O)NCCC(=O)O)cc3)ccc2c1
inactive: 1 nM -1.85% | 8.33 nM -0.02% | 100 nM 0.97% | 833.33 nM 4.66% | 10000 nM 4.95%

CC1=C(CC(=O)O)c2cc(F)ccc2/C1=C\c1ccc([S+](C)[O-])cc1 (stereo not given) [sulindac]
inactive: 1 nM -0.99% | 8.33 nM -2.82% | 100 nM -1.46% | 833.33 nM -0.62% | 10000 nM -2.36%

Cc1cccc(C(=O)NCN2CCN(c3ccccc3C#N)CC2)c1
inactive: 1 nM -2.23% | 8.33 nM 0.9% | 100 nM -0.16% | 833.33 nM 0.2% | 10000 nM 0.79%

CCn1cc(C(=O)O)c(=O)c2ccc(-c3ccncc3)cc21 [rosoxacin]
inactive: 1 nM -1.03% | 8.33 nM -0.12% | 100 nM -1.66% | 833.33 nM -2.14% | 10000 nM 3.73%

CNCCCCOc1ccccc1Cc1ccccc1 [bifemelane]
inactive: 1 nM -0.64% | 8.33 nM 0.99% | 100 nM 1.41% | 833.33 nM -0.82% | 10000 nM -1.85%

CN1CCN(c2cc3c(cc2F)c(=O)c(C(=O)O)cn3-c2ccc(F)cc2)CC1 [difloxacin]
inactive: 1 nM -1.68% | 8.33 nM 2.12% | 100 nM 0.47% | 833.33 nM 0.94% | 10000 nM 1.41%

COc1cc2c3cc1Oc1cc(ccc1O)C[C@@H]1c4c(cc(OC)c(O)c4Oc4ccc(cc4)C[C@@H]3N(C)CC2)CC[N+]1(C)C [tubocurarine]
inactive: 1 nM -3.23% | 8.33 nM -3.95% | 100 nM -2.68% | 833.33 nM 0.38% | 10000 nM 1.45%

NC(=O)CN1CCCC1=O [piracetam]
inactive: 1 nM 0.23% | 8.33 nM -1.52% | 100 nM 3.28% | 833.33 nM -1.35% | 10000 nM -0.57%

N[C@@H]1[C@H]2CN(c3nc4c(cc3F)c(=O)c(C(=O)O)cn4-c3ccc(F)cc3F)C[C@@H]12 [trovafloxacin]
inactive: 1 nM -8.03% | 8.33 nM -6.09% | 100 nM -4.83% | 833.33 nM -0.82% | 10000 nM -1.33%

C=C(C)[C@@H]1CC[C@]2(CO)CC[C@]3(C)[C@H](CC[C@@H]4[C@@]5(C)CC[C@H](O)C(C)(C)[C@@H]5CC[C@]43C)[C@@H]12
inactive: 1 nM -5.94% | 8.33 nM -10.1% | 100 nM -7.13% | 833.33 nM -9.2% | 10000 nM -12.6%

O=C(O)[C@H](Cc1c[nH]c2ccccc12)N1C(=O)c2ccccc2C1=O
inactive: 1 nM 2.9% | 8.33 nM 3.8% | 100 nM -0.51% | 833.33 nM -0.14% | 10000 nM 0.14%
